PubChem BioAssay (NCI)
Several values for one entry are separate records, joined by “and”; a condition that tells them apart may be missing. Equal entries are not always repeated. Compounds without any hit were thinned out: in the full panel of roughly 79,000, 15% have a hit. Where a structure was tested more than once in an assay, its records may differ in their call. Activity calls are given as the source filed them. Cut-off read from the data, not from the text of the source: active = growth inhibition above about 70%; inactive = the rest.

How the values were obtained:
[1] = NCI Yeast Anticancer Drug Screen. Data for the rad50 strain (AID 155);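 note: 0% = growth of vehicle-only cultures of the same strain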; settings: S. cerevisiae rad50 strain growth inhibition; at 50.0 µM; stronger effect = higher value
Outline: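 DNA repair mutant yeast, compound exposure, growth read-out; inhibition is taken relative to vehicle.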

[2] = NCI Yeast Anticancer Drug Screen. Data for the mec2-1 strain (AID 157); settings: S. cerevisiae mec2-1 strain, at 50.0 µM, stronger effect = higher value
Outline: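 Cells of the genetically defined mec2-1 yeast strain are incubated with test compound. Inhibition of growth is calculated against vehicle-treated controls.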

[3] = NCI Yeast Anticancer Drug Screen. Data for the sgs1 mgt1 strain (AID 161);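 note: 0% = growth of cultures given vehicle only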; settings: S. cerevisiae sgs1 mgt1 strain, at 50.0 µM, stronger effect = higher value
Outline: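 Read-out: growth inhibition vs vehicle controls. Cells: mutant yeast strain deficient in DNA damage repair.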

[4] = NCI Yeast Anticancer Drug Screen. Data for the cln2 rad14 strain (AID 165);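 note: 0% = growth equal to vehicle treated cultures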; settings: S. cerevisiae cln2 rad14 strain, at 50.0 µM, stronger effect = higher value
Outline: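 The screen exposed genetically defined yeast (cln2 rad14) to test compounds and scored growth inhibition relative to vehicle-treated controls.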

[5] = NCI Yeast Anticancer Drug Screen. Data for the bub3 strain (AID 167); settings: S. cerevisiae bub3 mutant strain, at 50.0 µM, stronger effect = higher value
Outline: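 In this screen, a yeast mutant lacking normal mitotic checkpoint function is challenged with compound. Relative growth versus vehicle gives the inhibition value.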

[6] = NCI Yeast Anticancer Drug Screen. Data for the mlh1 rad18 strain (AID 175); settings: S. cerevisiae mlh1 rad18 strain growth inhibition; at 50.0 µM; stronger effect = higher value
Outline: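 Compound-treated yeast growth, normalised to vehicle controls. Strain bears defined DNA repair mutations.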

Measured: growth inhibition

CC1(c2cccs2)NC(=O)NC1=O (configuration not stated)
inactive: [1] 19.6% and 3.7% | [2] -6.2% and 9.05% | [3] 6.25% and 6.1% | [4] -41% and 2.3% | [5] 0.95% and 8.8% | [6] 7.1% and -3.55%

c1ccc(Cc2nc3ccccc3[nH]2)cc1
inactive: [1] -13.5% and -2.5% | [2] -33.8% and -4.1% | [3] -10.4% and -18.9% | [4] -4.9% and 2.65% | [5] -28.8% and -13.8% | [6] 0.7% and -16.4%

COc1ccc2c(=O)oc3c(OC)cc(CCN(C)C)c4c(=O)oc1c2c34
inactive: [1] 62.9% and -8.15% | [2] -0.55% and -23.4% | [3] 0.35% and -57.6% | [4] 4.3% and -24.4% | [5] 20.2% and -43.8% | [6] 25.4% and -30.3%

COc1ccc2c(c1OC)CN(C)CCc1cc3c(cc1C(=O)C2)OCO3
inactive: [1] -5.15% and -35.8% | [2] 15.7% and -17.1% | [3] -0.5% and -14.6% | [4] 49.6% and 11.8% | [5] 7.7% and -18.5% | [6] -29.9% and -8.35%

O=c1c([N+](=O)[O-])c[nH]c2cc(Cl)ccc12
inactive: [1] -38.3% and 6.4% | [2] 2.25% and -2.2% | [3] -19.2% and 8.3% | [4] 0.25% and 35.5% | [5] -6% and 11.6% | [6] -33.7% and 15.8%

COC(=O)C(CC(C)C)NC(=O)CN1C(=O)c2ccccc2C1=O (configuration not stated)
inactive: [1] -12.9% and 9.2% | [2] -5.95% and 10.9% | [3] 6.75% and 4.6% | [4] 5.05% and 6.3% | [5] -10% and 7.3% | [6] -2.4% and 1.45%

CC1(C)CC(=O)CC(=O)C1
inactive: [1] 25.2% and 10.2% | [2] 12.8% and 3.15% | [3] -9.3% and 4.6% | [4] 18.8% and 0.85% | [5] 2.55% and 6.75% | [6] 18.6% and 6.8%

CCOC(=O)c1ccc(O)c(O)c1
inactive: [1] -23.9% and 15.5% | [2] -28.1% and 6.75% | [3] -6.65% and 4.05% | [4] -12.2% and 8.9% | [5] -11.8% and 0.7% | [6] -8.8% and -5.75%

C/C=C(\C)C(=O)O
inactive: [1] 17.6% and -9.95% | [2] 9.3% and -5.05% | [3] -4.9% and -41.8% | [4] 13.2% and 2.25% | [5] 11.4% and -42.2% | [6] 25% and 9.75%

O=C(CCCCCCCCC(=O)NCC1(c2ccccc2)CCN(Cc2ccccc2)CC1)NCC1(c2ccccc2)CCN(Cc2ccccc2)CC1
inactive: [1] -7.45% and 8.25% | [2] -17.1% and 6.25% | [3] -13.8% and -19.2% | [4] -11.4% and 2.2% | [5] 10.4% and 3.6% | [6] -0.55% and 26.4%

O=C(O)CCCCC(=O)O
inactive: [1] 2.1% and -5.2% | [2] -6.65% and -1.2% | [3] -3.8% and -32.5% | [4] -30.3% and 8% | [5] -18.1% and -22.1% | [6] -5.6% and 6.85%

CCCCOC(=O)c1ccc(O)cc1
inactive: [1] 25.4% and 23% | [2] -2.95% and -1.8% | [3] 8.7% and -6.55% | [4] 3.55% and -11.2% | [5] 8.75% and 33.6% | [6] 23.4% and 48%

COc1ccc(-c2[nH]c(=O)n(C3OC(CO)C(O)C(O)C3O)c(=O)c2C#N)cc1 (configuration not stated)
inactive: [1] 7.65% and 19.9% | [2] 5.4% and 6.1% | [3] -8.55% and 1.1% | [4] 36.9% and 13.5% | [5] 6.95% and 7.6% | [6] -78.4% and -59%

CC(O)(c1cccc(Cl)c1)C(c1ccccc1)c1ccccn1 (configuration not stated)
19.8% (inactive) and 92.2% (active): [4]
active: [1] 82.6% and 97.7% | [2] 79.2% and 97.9% | [3] 95% and 97.8% | [6] 79.7% and 97%
46.8% (inactive) and 97.4% (active): [5]

COC1C(C)OCOC2COCOC21 (configuration not stated)
inactive: [1] 17.4% and -6.3% | [2] 2.2% and -13.2% | [3] 4.15% and -8.6% | [4] 0.5% and -19.8% | [5] 9.05% and -3.8% | [6] 7.4% and -0.45%

CCCCC(CC)CCC(C)OC(=O)CCl (configuration not stated)
inactive: [1] 15.4% and 0.5% | [2] -2.8% and -6.75% | [3] 2.5% and -19.6% | [4] -36.4% and -22.6% | [5] -6.25% and -15.2% | [6] -1.9% and 10.2%

C[N+](C)(C)CCOC(=O)c1ccccc1CBr
40.9% (inactive) and 97.7% (active): [4]
inactive: [1] -10.6% and 52.1% | [6] 3.95% and 64.9%
35.5% (inactive) and 99.2% (active): [5]
22.8% (inactive) and 96.6% (active): [2]
16.8% (inactive) and 85.9% (active): [3]

Nc1cc2ccc(S(=O)(=O)O)cc2cc1S(=O)(=O)O
inactive: [1] 44.5% and 10.7% | [2] 14.8% and 10.9% | [3] 17.6% and -1.75% | [4] -12.3% and -14.9% | [5] 8.8% and 11.2% | [6] 29.5% and 35.3%

O=C1CCCCC1C(O)c1ccc([N+](=O)[O-])cc1 (configuration not stated)
inactive: [1] 0.05% and -2.7% | [2] 16.1% and -5.9% | [3] 10.7% and -2.35% | [4] -2.35% and -15.2% | [5] 5.3% and -5.1% | [6] 16.1% and -6.85%

O=C1Nc2ccccc2C(=O)C1=Ic1ccccc1
inactive: [1] 5% and -15.9% | [2] -11.6% and -15.4% | [3] -0.55% and -9.6% | [4] -6% and -25.2% | [5] -7.1% and -4.5% | [6] 4.15% and 17.8%

CCOC(=O)C(CC(C(=O)OCC)C(=O)OCC)C(=O)OCC
inactive: [1] -21.1% and -11.8% | [2] -15.1% and -16.2% | [3] -6.3% and -20.6% | [4] 10.7% and -16.1% | [5] 10.8% and -12.5% | [6] -25.1% and -9.15%

Nc1nc2nccnc2c(=O)[nH]1
inactive: [1] -10.2% and 6.15% | [2] 47% and -1.65% | [3] 1.55% and -5.7% | [4] -18.6% and -0.35% | [5] -24.9% and 1.45% | [6] -15.2% and -0.8%
